According to the supplement of paper PMC6135742:
Where a name gives a salt, the structure may show the parent alone. Over roughly 2,600 compounds, “MBP+ mature oligodendrocyte number relative to DMSO vehicle control” has its median near -0.34; the highest 2% begin near 13. The full list was thinned out, with the highest values kept by preference.

System: jimpy (Plp1 jimpy) mouse iPSC-derived oligodendrocyte progenitor cells
Experiment: MBP+ mature oligodendrocyte number relative to DMSO vehicle control (SDs above negative control mean); higher = more surviving jimpy oligodendrocytes (rescue)
Conditions: 10 µM; 3 days
Description: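 Primary phenotypic screen of >3,000 bioactive compounds (Selleck L1700 and Sigma LO1280 libraries) at a single dose of 10 µM. Compounds were added to jimpy (Plp1 mutant) mouse iPSC-derived OPCs at the start of thyroid hormone-induced oligodendrocyte differentiation, one well per compound in 384-well plates. After 3 days cells were stained for MBP, Sox10 and DAPI and imaged with an Operetta system. MBP+ oligodendrocyte number and total cell number were expressed as the number of SDs above the mean of the DMSO negative control on the same plate (n=16 control wells per plate). Hits were defined as >=4 SD for oligodendrocytes and >=2 SD for total cells.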

Compound | MBP+ mature oligodendrocyte number
CC(C)Oc1cccnc1N(C)C1CCN(Cc2ccccc2)CC1 | 19.1
CCS(=O)(=O)Nc1cccc(C(=C2CCCCC2)c2cnc[nH]2)c1 | 2.51
CN1CC[C@]2(CCN3CCc4c(oc5ccccc45)[C@@H]3C2)N(C)C1=O | 1.72
CN1CC[C@@]2(C)c3cc(O)ccc3N(C)C12 (single isomer, unassigned; (-)) [(-)-Eseroline fumarate] | -1.28
CC(=O)OCC1=C(C(=O)[O-])N2C(=O)[C@@H](NC(=O)CCC[C@@H](N)C(=O)[O-])[C@H]2SC1.[Zn+2] [Cephalosporin C zinc salt] | -0.943
CC(N)Cc1cccc(C(F)(F)F)c1 (single isomer, unassigned; (+)) [(+)-Norfenfluramine hydrochloride] | 0.753
Cc1ccc2c(c1)C1(CCN(CCc3nc(-c4ccccc4)oc3C)CC1)OC(=O)N2 | -2.6
CCCC[N+]1(C)[C@@H]2C[C@@H](OC(=O)[C@H](CO)c3ccccc3)C[C@H]1[C@@H]1O[C@@H]12 (single isomer, unassigned; (-)) [(-)-Scopolamine,n-Butyl-, bromide] | -0.925
NC(=O)c1ccc(OCC(O)CN2CC=C(c3ccc(F)cc3)CC2)cc1 (stereo not given) | 13.9
COc1ccc2[nH]c3c(c2c1)CCNC3 [6-Methoxy-1,2,3,4-tetrahydro-9H-pyrido[3,4b] indole] | -0.315
CO[C@H]1CC[C@@H](O[C@H]2C[C@H]([C@]3(C)CC[C@]4(C[C@H](O)[C@@H](C)[C@@H]([C@@H](C)/C=C(\C)C(=O)[C@H](C)C[C@H](C)C(=O)O)O4)O3)O[C@]3(O[C@@H]([C@H]4O[C@@](O)(CO)[C@H](C)C[C@@H]4C)C[C@@H]3C)[C@@H]2C)O[C@@H]1C [Nanchangmycin] | < -6.7
COc1ccc2c(c1OC)C(=O)OC2C1c2cc3c(cc2CCN1C)OCO3 (single isomer, unassigned; (+)) [(+)-Hydrastine] | 1.13
OC1CCCCC1N1CCC(c2ccccc2)CC1 (racemic) [(±)-Vesamicol hydrochloride] | 15.7
C[N+]1(C)[C@@H]2CC(OC(=O)[C@H](CO)c3ccccc3)C[C@H]1[C@@H]1O[C@@H]12 (single isomer, unassigned; (-)) [(-)-Scopolamine methyl nitrate] | 0.539
N[C@]1(C(=O)O)CC[C@H](C(=O)O)C1 (racemic) [trans-(±)-ACPD] | 0.981
